Measured values: PubChem BioAssay (EPA / NIEHS)
Inconclusive results are not listed. Calls of active or inactive are those of the source. How the source made its calls, unless noted: active means hit-call score of the fitted dose curve at least 0.9, where 1 is the maximum; inactive means score below 0.9.

Key:
[1] = CCTE_Shafer_MEA_dev_mutual_information_norm: CCTE's Neural Network Formation Assay for Mutual Information Normalization, Shafer Lab (AID 2284091);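 on AC50: mutual information between electrodes summarised as area under curve across four recording days; potency is for a decrease in mutual information relative to DMSO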
In short: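 Developing rat cortical networks on 16-electrode MEA wells are treated throughout formation (DIV 0–12). Shared electrode information is recorded four times, converted to area-under-curve, and fitted for decreases against DMSO vehicle.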

[2] = CCTE_Shafer_MEA_dev_correlation_coefficient_mean: CCTE's Neural Network Formation Assay for Mean Correlation Coefficient, Shafer Lab (AID 2284093);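 on AC50: well mean pairwise spike train correlation integrated as AUC over recording days 5 to 12; potency fitted for loss of correlation relative to DMSO vehicle wells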
In short: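 Read-out: well-mean correlation coefficient of spike trains between electrode pairs, collapsed over four recording days as trapezoidal area-under-the-curve. Developing rat cortical neuron networks grown on MEAs received test chemical continuously from plating.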

[3] = UKN2_HCS_IMR90_neural_migration: University of Konstanz (UKN) Leist Lab Neural Crest Cell Migration Assay in human induced IMR90 Pluripotent Stem Cells (UKN2) (AID 2284204); conditions: actives raise or lower the signal
In short: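 Migration of human IMR90-derived neural crest cells into a stopper-defined gap is imaged after 24 h chemical treatment. Activity is fitted bidirectionally relative to DMSO.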

[4] = IUF_NPC1b_proliferation_BrdU_72hr: Leibniz Research Institute for Environmental Medicine (IUF) 72-hour Neural Progenitor Cell Bromodeoxyuridine (BrdU) Proliferation Assay (NPC1b) (AID 2284207)
In short: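 Proliferation of primary human neural progenitor cells: 72 h compound treatment at 37C, 5% CO2, pH 7.2-7.6, in EGF/FGF-containing medium. Readout is BrdU uptake (last 16 h) by chemiluminescent ELISA, normalised to DMSO.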

[5] = IUF_NPC1a_proliferation_area_72hr: Leibniz Research Institute for Environmental Medicine (IUF) 72-hour Neural Progenitor Cell Proliferation Area Assay (NPC1a) (AID 2284208)
In short: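 Spheres of 0.3 mm are plated singly in growth-factor medium and exposed from day 0. After three days at 37C and 5% CO2, sphere area is measured by phase contrast imaging, with activity referenced to DMSO.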

[6] = IUF_NPC1_viability_72hr: Viability Assessment at 72 hours in the Leibniz Research Institute for Environmental Medicine (IUF) Neural Progenitor Cell Proliferation Assay (NPC1) (AID 2284209)
In short: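 hNPC spheres, 1/well, EGF+FGF medium, 37C/5% CO2; dosed day 0, 72 h, no re-dosing. Resazurin reduction (alamar blue) fluorescence; DMSO = negative control/baseline; growth-factor-free wells as positive control.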

[7] = CCTE_Mundy_HCI_Cortical_Synap_Neur_Matur_NeuriteSpotCountPerNeuriteLength: CCTE's Synaptogenesis and Neurite Maturation Assay in rat cortical cells for Neurite Spot Count per Neurite Length, Mundy Lab (AID 2284210)
In short: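 Primary rat cortical neurons, compound exposure DIV 7–12, 288.33 h endpoint. Hoechst, anti-MAP2 and anti-synaptophysin labelling; neurite-associated puncta per neurite length scored by automated imaging relative to DMSO controls.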

[8] = CCTE_Mundy_HCI_Cortical_Synap_Neur_Matur_BPCount: CCTE's Synaptogenesis and Neurite Maturation Assay in rat cortical cells for Branch Point Count, Mundy Lab (AID 2284211)
In short: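 Rat primary cortical cultures, AraC added DIV 5; chemicals dosed DIV 7 through DIV 12. Fixed cells stained for MAP2, synaptophysin and Hoechst; neurite branch points counted by automated high-content imaging, fitted relative to DMSO.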

[9] = CCTE_Mundy_HCI_Cortical_NOG_NeuriteCount: CCTE's Neurite Outgrowth Assay in rat cortical cells for Neurite Count, Mundy Lab (AID 2284212);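 further: cells fixed about two days after chemical exposure began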
In short: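 Neurite number per cell from high-content imaging of betaIII-tubulin immunostaining, with Hoechst nuclear counterstain.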

[10] = CCTE_Mundy_HCI_Cortical_NOG_NeuriteLength: CCTE's Neurite Outgrowth Assay in rat cortical cells for Neurite Length, Mundy Lab (AID 2284213);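 on AC50: neurites imaged about 48 to 50 h after chemical exposure began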
In short: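 Neurite length was read by high-content imaging of βIII-tubulin-labelled neurites in rat primary cortical cultures. Activity was fitted relative to DMSO.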

[11] = CCTE_Mundy_HCI_Cortical_Synap_Neur_Matur_NeuriteLength: CCTE's Synaptogenesis and Neurite Maturation Assay in rat cortical cells for Neurite Length, Mundy Lab (AID 2284214)
In short: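 Rat cortical neurons, AraC at DIV 5; compound + media change DIV 7, end DIV 12 (288.33 h). Fix, MAP2/synaptophysin/Hoechst immunostain, automated HCI of neurite length vs DMSO.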

[12] = CCTE_Mundy_HCI_Cortical_Synap_Neur_Matur_NeuriteSpotCountPerNeuron: CCTE's Synaptogenesis and Neurite Maturation Assay in rat cortical cells for Neurite Spot Count per Neuron Count, Mundy Lab (AID 2284215)
In short: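 Rat cortical primary cultures; AraC DIV 5 to arrest glia; dosing + media change DIV 7; fixed DIV 12. Anti-MAP2/anti-synaptophysin, Hoechst nuclei; HCI puncta count per neuron, positive fitting direction vs DMSO.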

[13] = CCTE_Mundy_HCI_Cortical_Synap_Neur_Matur_SynapseCount: CCTE's Synaptogenesis and Neurite Maturation Assay in rat cortical cells for Synapse Count, Mundy Lab (AID 2284218)
In short: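 Primary rat cortical culture; AraC DIV 5 to arrest glia; compound + media change DIV 7; terminated DIV 12. PFA/Hoechst fix, anti-MAP2 + anti-synaptophysin immunostain; HCI synapse count/neuron; DMSO = baseline.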

[14] = CCTE_Mundy_HCI_Cortical_Synap_Neur_Matur_NeuriteCount: CCTE's Synaptogenesis and Neurite Maturation Assay in rat cortical cells for Neurite Count, Mundy Lab (AID 2284222)
In short: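 Chemical exposure runs DIV 7–12 in rat cortical cultures, glia suppressed by AraC at DIV 5; measurement is at DIV 12. Imaging-derived neurite counts are fitted against DMSO baseline.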

[15] = CCTE_Mundy_HCI_Cortical_Synap_Neur_Matur_CellBodySpotCount: CCTE's Synaptogenesis and Neurite Maturation Assay in rat cortical cells for Cell Body Spot Count, Mundy Lab (AID 2284223)
In short: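 Rat cortical neurons; AraC @ DIV 5; dose + media change DIV 7; fix DIV 12; anti-MAP2/anti-synaptophysin IF, Hoechst; HCI count of soma synaptophysin puncta/neuron; DMSO = negative control.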

[16] = CCTE_Mundy_HCI_hNP1_Pro_ResponderAvgInten: CCTE's Proliferation Assay in human neuroprogenitor cells, Mundy Lab (AID 2284224; active means hit-call score of the fitted dose curve at least 0.9, where 1 is the maximum;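 further: human neural progenitor cells hNP1 derived from WA09 embryonic stem cells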)
In short: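 Proliferation was scored as BrdU labelling intensity in human neural progenitors derived from WA09 embryonic cells, measured 26.25 hours after chemical dosing. Activity was fitted relative to DMSO.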

[17] = UKN4_HCS_LUHMES_neurite_outgrowth: University of Konstanz (UKN) Leist Lab Neurite Outgrowth Assay in human LUHMES cells (UKN4) (AID 2284206); conditions: actives raise or lower the signal
In short: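 Day 0 switch to differentiation medium; day 2 replate (30000 cells/well) without cAMP and GDNF; compounds added 30 min–2 h later. At 23.5 h, 30 min calcein-AM/H-33342 live stain, then imaging.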

[18] = CCTE_Mundy_HCI_hN2_NOG_NeuriteCount: CCTE's Neurite Outgrowth Assay in human hN2 cells for Neurite Count, Mundy Lab (AID 2284219; active means hit-call score of the fitted dose curve at least 0.9, where 1 is the maximum)
In short: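 In this morphology assay, hNP1-derived neurons received test chemical 2 h post-plating and were fixed two days later in warm paraformaldehyde/sucrose containing Hoechst 33342. Neurites, labelled by rabbit anti-βIII-tubulin (1:800) and Alexa Fluor-488 (1:500), were counted automatically.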

[19] = CCTE_Mundy_HCI_hN2_NOG_NeuriteLength: CCTE's Neurite Outgrowth Assay in human hN2 cells for Neurite Length, Mundy Lab (AID 2284220; active means hit-call score of the fitted dose curve at least 0.9, where 1 is the maximum)
In short: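 Plate hNP1-derived neurons, then add chemical 2 h later as a 1/10 dilution. Stain with anti-βIII-tubulin then Alexa Fluor-488 secondary, and image automatically to measure neurite length.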

[20] = CCTE_Mundy_HCI_hN2_NOG_NeuronCount: CCTE's Neurite Outgrowth Assay in human hN2 cells for Neuron Count, Mundy Lab (AID 2284221; active means hit-call score of the fitted dose curve at least 0.9, where 1 is the maximum)
In short: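 Read-out is the number of betaIII-tubulin-positive neurons imaged by automated high-content analysis, with DMSO as negative control.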

Measured: AC50

CCOCn1c(-c2ccc(Cl)cc2)c(C#N)c(Br)c1C(F)(F)F
active: [1] 1.72 µM | [2] 5.53 µM | [3] 9.47 µM | [5] 26.3 µM | [6] 26.8 µM | [7] 22.7 µM | [8] 13.1 µM | [9] 23.2 µM | [10] 22.4 µM | [11] 15.5 µM | [12] 13.5 µM | [13] 13.5 µM | [14] 16.4 µM | [15] 18.9 µM | [16] 9.2 µM
inactive: [4]

O=S(=O)(F)C(F)(F)C(F)(F)C(F)(F)C(F)(F)F
inactive: [1] | [2]

OC(Cc1ccccc1Cl)(Cn1[nH]cnc1=S)C1(Cl)CC1 (stereo unspecified)
inactive: [5] | [6] | [9] | [10] | [15]
active: [1] 6.39 µM | [2] 21.5 µM | [3] 35.4 µM | [4] 0.0417 µM | [7] 80.4 µM | [8] 50 µM | [11] 42.7 µM | [12] 50 µM | [13] 50 µM | [14] 50 µM | [16] 31.6 µM

CS(=O)(=O)c1ccc(C(=O)C2C(=O)CCCC2=O)c(Cl)c1COCC(F)(F)F
not listed: [3] | [16] | [17] | [18] | [19] | [20]
inactive: all other assays above

CC(C)[C@@H](Nc1ccc(C(F)(F)F)cc1Cl)C(=O)OC(C#N)c1cccc(Oc2ccccc2)c1 (stereo partly specified)
active: [1] 9.36 µM | [2] 14.5 µM | [12] 4.59 µM
not listed: [3] | [16] | [17] | [18] | [19] | [20]
inactive: all other assays above

CC(=O)C(F)(F)C(F)(F)F
inactive: [1] | [2]

C=CC(F)(C(F)(F)F)C(F)(F)C(F)(F)F (stereo unspecified)
inactive: [1] | [2]

Cc1ccccc1OP(=O)(Oc1ccccc1C)Oc1ccccc1C
inactive: [4] | [5] | [6] | [7] | [14]
active: [1] 11.5 µM | [2] 15 µM | [3] 4.73 µM | [8] 26.4 µM | [9] 19.2 µM | [10] 19.6 µM | [11] 3.54 µM | [12] 3.81 µM | [13] 3.85 µM | [15] 4.04 µM | [16] 25.8 µM

FC(F)OCC(F)(F)C(F)(F)F
inactive: [1] | [2]

Cc1cc(C(F)(C(F)(F)F)C(F)(F)F)ccc1NC(=O)c1cccc(I)c1C(=O)NC(C)(C)CS(C)(=O)=O
active: [2] 19.2 µM | [17] 0.264 µM
not listed: [3] | [18] | [19] | [20]
inactive: all other assays above

NC(=O)c1ccc(N)nc1
active: [1] 7.61 µM | [2] 4.57 µM | [8] 9.07 µM | [9] 14.5 µM | [10] 14 µM | [11] 9.47 µM | [12] 9.32 µM | [13] 9.12 µM | [20] 0.000862 µM | [14] 18.7 µM
inactive: [7] | [18] | [19] | [15]

O=S1OC[C@@H]2[C@H](CO1)[C@]1(Cl)C(Cl)=C(Cl)[C@@]2(Cl)C1(Cl)Cl (stereo partly specified)
inactive: [4] | [5]
active: [3] 14.6 µM | [17] 18.6 µM | [6] 2.59 µM

C=CCOC(F)(C(F)(F)F)C(F)(F)F
inactive: [1] | [2]

CC1(C)[C@H](C(=O)O[C@H](C#N)c2cccc(Oc3ccccc3)c2)[C@@H]1/C=C(\Cl)C(F)(F)F
active: [1] 1.4 µM | [2] 5.11 µM | [4] 3.63 µM | [7] 4.59 µM | [8] 2.28 µM | [9] 19.9 µM | [10] 19.5 µM | [11] 2.35 µM | [12] 2.16 µM | [13] 2.13 µM | [14] 3.48 µM | [15] 3.52 µM
inactive: [5] | [6] | [16]

CC(F)(F)CC(F)(F)F
inactive: [1] | [2]

CNC(=O)CSP(=O)(OC)OC
not listed: [16] | [20]
inactive: all other assays above
